# Results filed as inconclusive are left out. A call without a number means that no potency is given here. A number with no mark means an inactive call. Active and inactive are the calls of the source. The call rests on the fitted dose curve; in most records, active means well fitted curve in the direction sought with a large enough effect in the repeat runs; inconclusive means weak or mixed curves; inactive means no such curve, though single readings can be large; an effect the other way counts as inactive or inconclusive.
# What was measured:
# [1] = A CellTox Green Cytotoxicity Assay to monitor cytotoxicity in HepG2 cells - 32 hour (AID 1224883); further: nearly all actives have a fitted effect of over 50% in size; further: potency means the concentration at half of the fitted maximal effect
# Method in brief: (§1)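 Read-out is fluorescence of a cyanine dye excluded from live cells that stains DNA of dead HepG2 cells, with signal proportional to cytotoxicity. Plates were read at 0, 8, 16, 24, 32 and 40 h after compound addition.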
# [2] = A CellTox Green Cytotoxicity Assay to monitor cytotoxicity in HEK293 cells - 8 hour (AID 1224884); further: nearly all actives have a fitted effect of over 35% in size
# Method in brief: (§2)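 Nonlytic real-time cytotoxicity: HEK293 + CellTox Green reagent plated, 5 h preincubation, pintool compound addition (23 nL in DMSO), 37 C for 40 h, fluorescence measured at successive time points.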
# [3] = qHTS RealTime-Glo MT Cell Viability Assay in HepG2 cells - 16 hour (AID 1224885); further: nearly all actives have a fitted effect of over 50% in size; further: potency means the concentration at half of the fitted maximal effect
# Method in brief: (§3)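 Tox21 10K library screened in qHTS format on HepG2 cells carrying RealTime-Glo reagents. Compounds were added after a 5 h preincubation, and the luminescent signal from continuous culture was measured repeatedly during 40 h treatment.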
# [4] = qHTS RealTime-Glo MT Cell Viability Assay in HEK293 cells - 24 hour (AID 1224886); further: nearly all actives have a fitted effect of over 50% in size; further: potency means the concentration at half of the fitted maximal effect; on activity change, negative = cytotoxicity: top concentration of the series differs between compounds
# Method in brief: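 Luminescence generated by NanoLuc from substrate produced by living HEK293 cells served as the viability signal. Each value reflects the reading at its stated time point during continuous 40 h compound exposure at 37 C.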
# [5] = qHTS RealTime-Glo MT Cell Viability Assay in HEK293 cells - 8 hour (AID 1224887); further: nearly all actives have a fitted effect of over 50% in size; further: potency means the concentration at half of the fitted maximal effect; on activity change, negative = cytotoxicity: top concentration of the series differs between compounds
# Method in brief: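 Cells were seeded together with NanoLuc luciferase and a prosubstrate that viable cells reduce to a luciferase substrate. After a 5 h incubation at 37 C/5% CO2, compounds were added and luminescence was measured repeatedly during 40 h of treatment.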
# [6] = A CellTox Green Cytotoxicity Assay to monitor cytotoxicity in HEK293 cells - 16 hour (AID 1224888); further: nearly all actives have a fitted effect of over 35% in size; further: potency means the concentration at half of the fitted maximal effect
# Method in brief: as §2
# [7] = A CellTox Green Cytotoxicity Assay to monitor cytotoxicity in HepG2 cells - 8 hour (AID 1224890); further: nearly all actives have a fitted effect of over 45% in size; further: potency means the concentration at half of the fitted maximal effect
# Method in brief: as §1
# [8] = qHTS RealTime-Glo MT Cell Viability Assay in HepG2 cells - 0 hour (AID 1224889); further: nearly all actives have a fitted effect of over 50% in size
# Method in brief: as §3
# [9] = qHTS assay to identify small molecule antagonists of the estrogen receptor alpha (ER-alpha) signaling pathway using the BG1 cell line in the presence of 0.1 nM 17-beta-estradiol - cell viability counter screen (AID 1259241); further: nearly all actives have a fitted effect of over 40% in size; further: potency means the concentration at half of the fitted maximal effect
# Method in brief: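 Live-cell protease activity (CellTiter-Fluor fluorescence, 30 min) was read in the same wells after VM7Luc4E2 cells had been exposed to compounds with 0.1 nM 17beta-estradiol for 22 hr at 37C.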
compound,measurement,setting,value
O=C(Nc1ccc(Cl)c(Cl)c1)c1cc(Cl)cc(Cl)c1O,Potency,[1],11 µM (active)
same,Potency,[2],inactive
same,Potency,[3],inactive
same,Potency,[4],4.9 µM (active)
same,Potency,[5],inactive
same,Potency,[6],inactive
same,Potency,[7],inactive
CC(C)(C)c1cc(CCC(=O)NCCCCCCNC(=O)CCc2cc(C(C)(C)C)c(O)c(C(C)(C)C)c2)cc(C(C)(C)C)c1O,Potency,[1],inactive
same,Potency,[2],inactive
same,Potency,[6],inactive
same,Potency,[8],inactive
same,Potency,[7],inactive
same,Potency,[9],inactive
CCOC(=O)[C@@](C)(N)Cc1ccc(O)c(O)c1,Potency,[2],inactive
same,Potency,[3],inactive
same,Potency,[4],inactive
same,Potency,[5],inactive
same,Potency,[6],inactive
same,Potency,[8],inactive
C/C=C/C(=O)C1=C(C)CCCC1(C)C,Potency,[1],inactive
same,Potency,[2],inactive
same,Potency,[3],inactive
same,Potency,[5],inactive
same,Potency,[6],inactive
same,Potency,[8],inactive
same,Potency,[7],inactive
same,Potency,[9],inactive
CCCCN(CCCC)CCC(O)c1cc2c(Cl)cc(Cl)cc2c2cc(C(F)(F)F)ccc12 (centres undefined),Potency,[2],inactive
same,Potency,[5],inactive
same,Potency,[6],inactive
same,Potency,[8],inactive
same,Potency,[7],inactive
same,Potency,[9],inactive
Cc1cncc(C)c1,Potency,[1],inactive
same,Potency,[3],inactive
same,Potency,[4],inactive
same,Potency,[5],inactive
same,Potency,[8],inactive
same,Potency,[7],inactive
same,Potency,[9],inactive
C#CC(O)CCC (centres undefined),Potency,[2],inactive
same,Potency,[3],inactive
same,Potency,[4],inactive
same,Potency,[5],inactive
same,Potency,[6],inactive
same,Potency,[8],inactive
same,Potency,[7],inactive
same,Potency,[9],inactive
CCN=C1C=CC(=C(c2ccc(N(CC)CC)cc2)c2ccc(N(CC)CC)cc2)c2ccccc21,Potency,[1],19.4 µM (active)
same,Potency,[3],19.4 µM (active)
same,Potency,[4],7.71 µM (active)
same,Potency,[5],17.3 µM (active)
same,Potency,[6],19.4 µM (active)
same,Potency,[9],24.2 µM (active)
N[C@@H](CSSC[C@H](N)C(=O)O)C(=O)O,cytotoxicity increase,[2],26.5% [at 0.29 µM]
same,"activity change, negative = cytotoxic",[3],0.777% [at 0.29 µM]
same,"activity change, negative = cytotoxicity",[4],9.89% [at 0.29 µM]
same,"activity change, negative = cytotoxicity",[5],16.3% [at 0.29 µM]
same,activity change,[6],"14.4% [at 0.29 µM, stronger effect = higher value]"
same,"activity change, negative = cytotoxicity",[8],0.0589% [at 0.29 µM]
same,"activity change, negative = cytotoxicity",[9],0.433% [at 0.349 µM]
COc1cc(C=C2CCC/C(=C\c3ccc(O)c(OC)c3)C2=O)ccc1O,Potency,[1],21.3 µM (active)
same,Potency,[2],inactive
same,Potency,[4],23.9 µM (active)
same,Potency,[5],2.39 µM (active)
same,Potency,[6],inactive
CCCN(CCc1cccs1)[C@H]1CCc2c(O)cccc2C1,Potency,[2],inactive
same,Potency,[3],inactive
same,Potency,[4],7.56 µM (active)
same,Potency,[5],15.1 µM (active)
same,Potency,[8],inactive
same,Potency,[9],inactive
CCCCCCCCCCCCN(CCO)CCO,Potency,[1],17.3 µM (active)
same,Potency,[3],48.8 µM (active)
same,Potency,[4],43.5 µM (active)
same,Potency,[9],inactive
CCO[Si](CCCSSSSCCC[Si](OCC)(OCC)OCC)(OCC)OCC,Potency,[2],inactive
same,Potency,[3],inactive
same,Potency,[4],inactive
same,Potency,[5],inactive
same,Potency,[8],inactive
same,Potency,[7],inactive
same,Potency,[9],inactive
C=CC(C)C#N (centres undefined),Potency,[1],inactive
same,Potency,[3],inactive
same,Potency,[4],inactive
same,Potency,[5],inactive
same,Potency,[6],inactive
same,Potency,[8],inactive
same,Potency,[7],inactive
same,Potency,[9],inactive
Cc1cnccn1,Potency,[1],inactive
same,Potency,[2],inactive
same,Potency,[3],inactive
same,Potency,[4],inactive
same,Potency,[5],inactive
same,Potency,[6],inactive
same,Potency,[8],inactive
same,Potency,[7],inactive
same,Potency,[9],inactive
NCCCC(O)(P(=O)(O)O)P(=O)(O)O,Potency,[2],inactive
same,Potency,[3],inactive
same,Potency,[5],inactive
same,Potency,[6],inactive
same,Potency,[8],inactive
same,Potency,[9],inactive
O=C(c1ccccc1)c1cc(Cl)ccc1O,Potency,[1],inactive
same,Potency,[2],inactive
same,Potency,[3],inactive
same,Potency,[6],inactive
same,Potency,[8],inactive
same,Potency,[7],inactive
same,Potency,[9],inactive
C=CC(=O)OCCC#N,Potency,[1],inactive
same,Potency,[2],inactive
same,Potency,[3],inactive
same,Potency,[5],inactive
same,Potency,[6],inactive
same,Potency,[8],inactive
same,Potency,[7],inactive
same,Potency,[9],inactive
O=C1NCCN1CCN1CCC(c2cn(-c3ccc(F)cc3)c3ccc(Cl)cc23)CC1,Potency,[2],inactive
same,Potency,[3],23.9 µM (active)
same,Potency,[4],21.3 µM (active)
same,Potency,[8],inactive
CC(C(O)c1ccccc1)N(C)CCOC(c1ccccc1)c1ccccc1 (centres undefined),Potency,[1],26.8 µM (active)
same,Potency,[2],inactive
same,Potency,[7],26.8 µM (active)
same,Potency,[9],inactive

# Reference: PubChem BioAssay (Tox21)
